These results are taken from ChEMBL document CHEMBL3988442, “University of Dundee, Small-Polar-MMV Screening Library” (2021).

Out of some 53,000 compounds screened, about 900 (1.7%) showed an effect of 50% or more. Only a selection was taken, and strong results are over-represented in it overall.

The test system of this assay is Mycobacterium tuberculosis. The assay can be described thus: Cornell - Phenotypic assay to identify agents that inhibit growth of Mycobacterium tuberculosis. Format: functional. On the set-up: scale not given: direction of the effect not stated beside the values. As to conditions: 10 mM as filed; unlikely as a test dose.
For the compound `Cn1ccc(NC(=O)CN2CCC(Oc3cnccn3)CC2)n1`, the “Percent Effect” value was -4.083%.

For the compound `CCn1nc(C)c2nc(C)nc(NCCc3ccc(C)cc3)c21`, the “Percent Effect” value is 87.9%.

Regarding `Cn1ccnc1SCC(=O)NCc1ccc2c(c1)CCC(=O)N2`, the “Percent Effect” value is given as -11.99%.

For `O[C@@H]1CN(c2nc3ccccc3o2)CC[C@H]1c1ccc2c(c1)OCO2`, the “Percent Effect” value came out at 1.12%.

Take `COc1cc(C2(C(=O)N3CCCC(n4cncn4)C3)CC2)ccc1C` (centres undefined): the “Percent Effect” value is 9.425%.

`CS(=O)(=O)NCC1CCCN(C(=O)Nc2ccccc2N2CCCC2)C1` (centres undefined): the “Percent Effect” value is given as 12.25%.

Take `COc1ccccc1Oc1cncc(C2CCCN(C)C2)n1` (centres undefined): the “Percent Effect” value is reported as 10.25%.

`CC(C)=CCN1C[C@@H]2CN(C(=O)c3cnccc3C)C[C@]2(C(=O)O)C1`: the “Percent Effect” value is on record as 13.3%.

With `CC(C)C[C@@H]1N[C@H](C(=O)NCC2CC2)Cc2c[nH]c3cccc1c23`, the “Percent Effect” value was 40.17%.

`Cc1ccc(-c2nc(CN3CCC(N4CCNC4=O)CC3)co2)cc1`: the “Percent Effect” value was found to be 0.5995%.

With `O=C(Nc1ccccc1-c1cccs1)N1CCN(CC(F)F)CC1`, the “Percent Effect” value was determined as -4.883%.

As to `CCn1cnnc1CNC(=O)N1CCN(c2cccs2)CC1`, the “Percent Effect” value was determined as -10.74%.

As to `COc1ccccc1C1CC(=O)Nc2nc(N3CCCCC3)sc21` (centres undefined), the “Percent Effect” value is 102.8%.

Regarding `Cl.Clc1cccc(N[C@H]2CCCN[C@H]2Cc2ccccc2)c1`, the “Percent Effect” value was 107%.

As to `COC(=O)[C@@H](NC(=O)c1snnc1-c1ccc(OC)cc1)C(C)C`, the “Percent Effect” value is recorded as 58.81%.

Turning to `Cc1cc(C(=O)N2C[C@@H]3OCCN(CCN4CCCC4)[C@@H]3C2)c(C)o1.O=C(O)C(F)(F)F`, the “Percent Effect” value is listed as -34.44%.

As for `O=S(=O)(c1cccnc1)N1CCCCC1CCN1CCOCC1` (centres undefined), the “Percent Effect” value came to -15.47%.

For `CCn1c(C2CCCN2Cc2noc(C(C)(C)C)n2)nc2ccccc21` (centres undefined), the “Percent Effect” value is on record as 13.86%.

Consider `O=C(c1cc(-n2cnnn2)ccc1Cl)N1CCCCCC1`, for which the “Percent Effect” value is reported as 22.48%.

Turning to `O=C(N1CCOCC1)N1C[C@H]2CN(Cc3nccs3)C[C@H]2C1.O=C(O)C(F)(F)F`, the “Percent Effect” value was 17.29%.

On to `CN(C)C(=O)C1CCC2(CCN(C(=O)Nc3ccccc3)CC2)O1` (centres undefined), for which the “Percent Effect” value is on record as 2.965%.

On to `CNc1nc2c(s1)C(c1cccc(Cl)c1Cl)CC(=O)N2` (centres undefined), for which the “Percent Effect” value was 35.33%.

On to `O=C(O)C(F)(F)F.c1cncc(C2CC3(CCN(c4cnccn4)CC3)c3ccccc32)c1` (centres undefined), for which the “Percent Effect” value is reported as 50.88%.

For the compound `O=C(Cc1cccs1)N1CC[C@H]2[C@@H]1CCC(=O)N2c1cccnc1.O=C(O)C(F)(F)F`, the “Percent Effect” value is recorded as 4.016%.

On to `CN(C)c1nccc(C2CN(c3cnccn3)CCO2)n1` (centres undefined), for which the “Percent Effect” value is reported as -32.07%.

In the case of `Cc1nc2sccn2c1CNC1(c2ccccc2F)CCCC1.O=C(O)CC(O)(CC(=O)O)C(=O)O`, the “Percent Effect” value turned out to be 21.81%.

Consider `COc1ccc(OC)c(C2CCN(CC(C)(C)N3CCOCC3)C2)c1` (centres undefined), for which the “Percent Effect” value was determined as -53.82%.

Consider `CCOC(C)c1nc(Cn2cc(C)cn2)cs1` (centres undefined), for which the “Percent Effect” value is given as 25.14%.

As to `Cc1ncc(C(=O)NCCNc2ncccn2)s1`, the “Percent Effect” value was -0.6021%.

Take `COc1ccc2nnc(C(=O)NC3CCCC3)nc2c1`: the “Percent Effect” value came to 60.2%.

Consider `Cc1noc([C@H]2C[C@H]3OCC[C@H]3N(Cc3ccc4c(c3)OCO4)C2)n1.O=C(O)C(F)(F)F`, for which the “Percent Effect” value is listed as 10.54%.

On to `COC1CCN(C(=O)Cn2ccc3ccccc32)CC1`, for which the “Percent Effect” value amounted to 2.586%.

`Cc1csc(C2(NCc3csc(C4CC4)n3)CCCC2)n1`: the “Percent Effect” value turned out to be 19.76%.

In the case of `Cc1cc(=O)[nH]c(-n2nc(-c3cccs3)cc2N)n1`, the “Percent Effect” value was determined as 98.99%.

As for `COC(=O)[C@H](CCSC)NC(=O)Cc1c(C)nn(-c2ccccc2)c1C`, the “Percent Effect” value turned out to be 83.92%.

With `Cl.Fc1cccc(CN2CCC(c3cc4ncccc4cn3)CC2)c1F`, the “Percent Effect” value amounted to 106.5%.

Consider `Cc1ccccc1CC1(CO)CCCN(c2ncnc3sccc23)C1` (centres undefined), for which the “Percent Effect” value is on record as 79.2%.

Take `COC(=O)C1CCN(C(=O)c2nnc3ccc(Cl)cc3n2)CC1`: the “Percent Effect” value is listed as 106.2%.

Take `CCC(C)(CCO)NC(=O)c1ccon1` (centres undefined): the “Percent Effect” value is reported as -22.18%.

Consider `OC1(CNCCc2csc(-c3cccnc3)n2)CCNC1` (centres undefined), for which the “Percent Effect” value is listed as 6.154%.

With `COc1cccc(C2CC(=O)Nc3nc(N4CCOCC4)sc32)c1OC` (centres undefined), the “Percent Effect” value is reported as 84.05%.

For `O=C(O)CC(O)(CC(=O)O)C(=O)O.c1ccc([C@@H]2CN(Cc3ccncc3)C[C@H]2c2cc[nH]n2)cc1`, the “Percent Effect” value was 17.96%.

In the case of `CCOc1ccccc1C(=O)N1CC(=O)N(C2CCC2)CC(O)C1` (centres undefined), the “Percent Effect” value came to 12.12%.

Consider `COCCC(=O)NCc1ccc(-c2ccccc2C(=O)O)nc1`, for which the “Percent Effect” value was found to be 47.85%.

Consider `Cc1nc(-c2ccncc2)ncc1C(C)NC(=O)Cn1ccccc1=O` (centres undefined), for which the “Percent Effect” value is -23.83%.

As for `CCOc1ccccc1N1CCN(C(=O)NCc2cc[nH]n2)CC1`, the “Percent Effect” value is listed as -20.55%.

As for `N#Cc1cccc(NC2CC(=O)N(Cc3ccccc3Cl)C2)n1` (centres undefined), the “Percent Effect” value stood at -13.97%.

Turning to `CCCn1nnnc1CN(c1ccc(C)cc1)C(C)C`, the “Percent Effect” value worked out at 13.52%.

For `CN(CCC(F)(F)F)c1nc2ccccc2c(=O)[nH]1`, the “Percent Effect” value came to -4.598%.

On to `O=C(NCCc1ccccn1)c1[nH]nc2c1CCCC2`, for which the “Percent Effect” value is listed as 20.26%.

`CN(Cc1cccnc1)c1nc(-c2ccccn2)nc2c1CCNCC2`: the “Percent Effect” value was 31.77%.

With `COc1cc(C(=O)N2CC3(CCNCC3)c3cc(Cl)ccc32)ccn1.O=C(O)C(F)(F)F.O=C(O)C(F)(F)F`, the “Percent Effect” value is listed as 15.78%.

On to `CCCc1nc(N[C@H]2COC[C@@H]2N2CCCCC2)c2cnn(C)c2n1`, for which the “Percent Effect” value is 6.118%.

With `Cc1cc(C(=O)N2CC[C@@H]3CN(C)S(=O)(=O)[C@@H]3CC2)no1`, the “Percent Effect” value was determined as 25.4%.

Turning to `CCC(NC(=O)NCC(=O)NC(C)C)c1cc(F)ccc1F` (centres undefined), the “Percent Effect” value came out at 5.032%.

Regarding `CC(NC(=O)c1cc(-c2cccc(Cl)c2)no1)C(=O)N(C)C` (centres undefined), the “Percent Effect” value was 9.545%.

For `O=C(NCc1cccnc1)c1nc2c(s1)CCCN2C(=O)C1CC1.O=C(O)C(F)(F)F`, the “Percent Effect” value worked out at 6.625%.

On to `CCOc1cccc(C2CC(=O)NCc3nc(N4CCCC4)sc32)c1` (centres undefined), for which the “Percent Effect” value came to -20.96%.

Turning to `Oc1cc(C2CCCN(Cc3cccs3)C2)nc(-c2ccccn2)n1` (centres undefined), the “Percent Effect” value was found to be 76.98%.

In the case of `CCOCC1CN(S(=O)(=O)Cc2ccccc2)Cc2nccn2C1` (centres undefined), the “Percent Effect” value was determined as 3.802%.

`Cc1nnc(N2CC[C@@H](OCC3CC3)[C@@H](Cc3ccccc3)C2)s1.O=C(O)C(F)(F)F`: the “Percent Effect” value was 81.09%.

For `COc1nccnc1-c1cccc(-c2ccn(CC3COCCO3)n2)c1` (centres undefined), the “Percent Effect” value was found to be 14.38%.

On to `CCN(CC)S(=O)(=O)N1CC[C@H](c2ccccc2)[C@@H]2[C@H]1CCCCN2C`, for which the “Percent Effect” value is given as 1.905%.

For the compound `O=C(Nc1ccnn1C1CCCC1)c1ccc(NC2CC2)nc1`, the “Percent Effect” value is on record as 16.19%.
